According to PubChem BioAssay (NCATS):
“And” between values parts separate entries of the source, which are not always exact repeats. Identical values can stand only once. Inconclusive results are not listed. The source holds several records for some structures; these can differ, active in one and inactive in another. The source made the active and inactive calls. Calls follow the shape of the dose curve; as a rule, active = well fitted curve in the direction sought with a large enough effect; inconclusive = small, poorly fitted or top-dose-only effect, or another doubt; inactive = no such curve, though single readings can be large; an effect the other way counts as inactive or inconclusive.

Tests used:
[1] = Viability qHTS for spleen associated tyrosine kinase inhibitor (SYKi) naive MV4-11 cells (AID 1963823); also: nearly all actives have a fitted effect of over 40% in size
How it was run: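 Cells: MV4-11, SYK inhibitor naive, 500 per well. Treatment: library compounds, 72 hr, 37 C, 5% CO2. Read-out: CellTiter-Glo luminescence after 10 min RT.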

[2] = Viability qHTS for spleen associated tyrosine kinase inhibitor (SYKi) drug resistant MV4-11 cells (AID 1963824); also: nearly all actives have a fitted effect of over 35% in size
How it was run: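 SYK-inhibitor-resistant MV4-11 AML cells were seeded at 500 per well onto compound and cultured 72 hours (37 °C, 5% CO2). CellTiter-Glo was then added, and after 10 min at room temperature, luminescence gave viability.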

[3] = Quantitative highthroughput screen to assess conditional lethalithy of NOMO1 cells grown in Human Plasma-Like Medium with dialyzed fetal bovine serum (HPLM+ds) (AID 1963878); also: nearly all actives have a fitted effect of over 35% in size;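 as to Viability: 100% = DMSO wells and 0% = empty wells on each plate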
How it was run: (§1)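 Each medium arm—HPLM with 10% dialyzed FBS, or RPMI1640 with 5 mM glucose and 10% untreated or dialyzed FBS—was screened against an 11-point, 3-fold compound titration for 48 h at 37 °C, with CellTiter-Glo luminescence as endpoint.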

[4] = Quantitative highthroughput screen to assess conditional lethalithy of P12 Ichikawa cells grown in Human Plasma-Like Medium with dialyzed fetal bovine serum (HPLM+ds) (AID 1963879); conditions: Potency: viability; also: nearly all actives have a fitted effect of over 35% in size
How it was run: as §1

[5] = Quantitative highthroughput screen to assess conditional lethalithy of P12 Ichikawa cells grown in RPMI1640 with dialyzed fetal bovine serum (RPMI+ds) (AID 1963880); conditions: Potency: P12-Ichikawa viability; also: nearly all actives have a fitted effect of over 35% in size
How it was run: as §1

[6] = Quantitative highthroughput screen to assess conditional lethalithy of P12 Ichikawa cells grown in RPMI1640 with untreated serum (RPMI+s) (AID 1963881); conditions: Potency: viability; also: nearly all actives have a fitted effect of over 35% in size
How it was run: as §1

[7] = Quantitative highthroughput screen to assess conditional lethalithy of SEM cells grown in RPMI1640 with unreated serum (RPMI+s) (AID 1963883); also: nearly all actives have a fitted effect of over 35% in size
How it was run: as §1

[8] = Quantitative highthroughput screen to assess conditional lethalithy of SEM cells grown in RPMI1640 with dialyzed fetal bovine serum (RPMI+ds) (AID 1963884); also: nearly all actives have a fitted effect of over 35% in size
How it was run: as §1

[9] = Cellular viability qHTS for adrenocortical cancer (ACC) cell line SW-13 (AID 1963989); conditions: SW-13 ACC cells viability, CellTiter-Glo, 48 h; activity (max response): stronger effect = lower value; also: nearly all actives have a fitted effect of over 65% in size;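 as to activity (max response): cells grown in serum-free medium with ITS supplement; % is scaled to controls: 0 for no effect and ±100 for the full control effect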
How it was run: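 Luminescent ATP read-out (CellTiter-Glo, 20 min at room temperature) measured metabolically competent SW-13 cells after 48 h compound treatment. Final concentrations spanned up to 46 uM; bortezomib served as positive control.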

[10] = Cellular viability qHTS for adrenocortical cancer (ACC) cell line NCI-H295R (AID 1963990); also: nearly all actives have a fitted effect of over 60% in size
How it was run: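 IC50 and maximal efficacy derive from four-parameter logistic modelling of titration curves, with reads scaled between DMSO-only wells (0%) and doxorubicin hydrochloride (100% inhibition). Compounds spanned up to 46 uM over 48 h.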

[11] = Quantitative highthroughput screen to assess conditional lethalithy of NOMO1 cells grown in RPMI1640 with dialyzed fetal bovine serum (RPMI+ds) (AID 1963877); also: nearly all actives have a fitted effect of over 30% in size;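 as to Viability: series mostly up to about 46 µM; 100% = DMSO control wells and 0% = empty wells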
How it was run: as §1

[12] = Quantitative highthroughput screen to assess conditional lethalithy of SEM cells grown in Human Plasma-Like Medium with dialyzed fetal bovine serum (HPLM+ds) (AID 1963882); also: nearly all actives have a fitted effect of over 35% in size
How it was run: as §1
Potency is read from the fitted curve at half-maximal effect.

COc1cc2c(Nc3ccc(NC(=O)c4ccccc4)cc3)ncnc2cc1OCCCN1CCOCC1
inactive: Potency [3] | activity (max response) [9] -24.4%
active: Potency [1] 1.16 µM and 1.86 µM | Potency [2] 2.06 µM and 2.09 µM | Potency [4] 3.72 µM | Potency [5] 3.32 µM | Potency [6] 4.69 µM | Potency [7] 3.72 µM | Potency [8] 2.96 µM | Potency [10] 15.8 µM

COc1cc2c(N3CCN(C(=O)Nc4ccc(OC(C)C)cc4)CC3)ncnc2cc1OCCCN1CCCCC1
inactive: Potency [10]
active: Potency [1] 231 nM and 235 nM | Potency [2] 366 nM and 662 nM | Potency [11] 8.33 µM | Potency [5] 8.33 µM | Potency [7] 0.469 µM | Potency [8] 0.132 µM

Cn1c(Nc2ccc(C(F)(F)F)cc2)nc2cc(Oc3ccnc(-c4ncc(C(F)(F)F)[nH]4)c3)ccc21
active: Potency [1] 2.91 µM | Potency [2] 1.3 µM | Potency [11] 23.5 µM | Potency [5] 18.7 µM | Potency [6] 14.8 µM | Potency [12] 9.35 µM
inactive: activity (max response) [9] -8.43% | Potency [10]

Nc1nc(N)c2nc(-c3cccc(O)c3)c(-c3cccc(O)c3)nc2n1
active: Potency [1] 13 µM | Potency [2] 14.6 µM | Potency [3] 10.5 µM | Potency [12] 10.5 µM | Potency [7] 18.7 µM

CN1CCN(c2cc(C(=O)Nc3ccc4c(c3)-c3c(c(C(N)=O)nn3-c3ccc(F)cc3)CC4)c(Cl)cn2)CC1
inactive: activity (max response) [9] -15.3%
active: Potency [1] 4.11 µM | Potency [2] 2.59 µM | Potency [3] 26.4 µM | Potency [12] 23.5 µM | Potency [10] 25.1 µM

COc1cc2nc(N3CCN(C(=O)c4ccco4)CC3)nc(N)c2cc1OC
active: Potency [1] 10.3 µM | Potency [2] 11.6 µM | Potency [3] 13.2 µM | Potency [4] 16.6 µM | Potency [12] 9.35 µM | Potency [7] 10.5 µM | Potency [8] 7.43 µM
inactive: activity (max response) [9] -8.85%

OCCNC1CCCc2c1[nH]c1ccc(-c3ccccc3)cc21 (centres undefined)
active: Potency [1] 8.33 µM | Potency [2] 8.33 µM | Potency [3] 23.5 µM | Potency [4] 20.9 µM | Potency [6] 18.7 µM | Potency [7] 16.6 µM | Potency [9] 15.8 µM | Potency [10] 7.08 µM

CS(=O)(=O)c1cccc(CNc2nc(Nc3ccc4c(c3)CCC(=O)N4)ncc2C(F)(F)F)c1
active: Potency [1] 0.105 µM | Potency [2] 0.164 µM | Potency [11] 18.7 µM | Potency [12] 8.33 µM | Potency [7] 5.26 µM | Potency [8] 6.62 µM

CC1CCC(C(=O)N(c2cc(C#CC(C)(C)C)sc2C(=O)O)C2CCC(O)CC2)CC1 (centres undefined)
active: Potency [1] 16.4 µM | Potency [2] 11.8 µM and 14.6 µM | Potency [3] 5.26 µM

Cc1cc(Nc2nc(N[C@@H](C)c3ccc(F)cc3)c(C#N)cc2F)n[nH]1
active: Potency [1] 0.651 µM | Potency [2] 580 nM and 590 nM | Potency [11] 2.64 µM | Potency [5] 2.09 µM | Potency [6] 2.35 µM | Potency [12] 3.32 µM | Potency [7] 2.96 µM | Potency [9] 3.16 µM

Cc1nn(C)c(COc2ccc(N3CCN(S(=O)(=O)N(C)C)CC3)cc2)c1-c1cccc2c(CCCOc3cccc4ccccc34)c(C(=O)O)n(CCN3CCOCC3)c12
inactive: Potency [11] | activity (max response) [9] -16.3% | Potency [10]
7.42 µM (active) and inactive: Potency [1]
6.61 µM (active) and inactive: Potency [2]

CN(C)c1ccc2cc(C(=O)N[C@@H](CCCN=C(N)CCl)C(=O)NCc3ccccc3)ccc2c1
inactive: activity (max response) [9] -6.76% | Potency [10]
active: Potency [1] 5.25 µM | Potency [2] 4.68 µM | Potency [3] 23.5 µM | Potency [7] 26.4 µM | Potency [8] 26.4 µM

CN(C)C(=O)C(CCN1CCC(O)(c2ccc(Cl)cc2)CC1)(c1ccccc1)c1ccccc1
active: Potency [1] 16.8 µM and 14.8 µM | Potency [2] 15 µM and 10.5 µM | Potency [11] 20.9 µM | Potency [9] 5.17 µM | Potency [10] 1.84 µM and 28.2 µM

CC(C)C[C@H](NC(=O)[C@H](Cc1ccccc1)NC(=O)c1cnccn1)B(O)O
active: Potency [1] 0.0132 µM | Potency [2] 9.4 nM and 11.8 nM | Potency [3] 0.0469 µM | Potency [4] 0.0372 µM | Potency [5] 0.0372 µM | Potency [6] 0.0372 µM | Potency [12] 0.0209 µM | Potency [7] 0.0187 µM | Potency [8] 0.0166 µM | Potency [9] 20.6 nM and 79.4 nM | Potency [10] 8.2 nM and 35.5 nM

CNC(=O)c1c(F)cccc1Nc1nc(Nc2cc3c(cc2OC)CCN3C(=O)CN(C)C)nc2[nH]ccc12
active: Potency [1] 2.59 µM and 4.68 µM | Potency [2] 2.91 µM and 4.68 µM | Potency [3] 16.6 µM | Potency [12] 0.59 µM | Potency [7] 0.469 µM | Potency [8] 0.296 µM | Potency [10] 1.12 µM

NCCCC(O)(P(=O)(O)O)P(=O)(O)O
inactive: Potency [1] | Potency [2] | activity (max response) [9] -4.27% | Potency [10]
active: Potency [11] 16.6 µM | Potency [12] 16.6 µM | Potency [7] 2.96 µM | Potency [8] 3.72 µM

COc1ccc(-c2cc3c(C)nc(N)nc3n(C3CCC(OCCO)CC3)c2=O)cn1 (centres undefined)
active: Potency [1] 0.105 µM | Potency [2] 206 nM and 417 nM | Potency [3] 0.105 µM | Potency [12] 0.833 µM | Potency [7] 0.469 µM | Potency [9] 1.12 µM | Potency [10] 0.501 µM
